In the library only some 12% were active in any assay of this set; here they are far more common.
FMDV inh: antivirals against foot and mouth disease virus; FMDV antiviral cell-based qHTS; AID 1159524; 410,000 compounds, 1.2% hits; Potency, µM (series often up to 57.9 µM), for the others: at the highest dose activity change, negative = inhibition, most hits filed as inhibitors; calls by dose curve; tested in HEK293T cells; also: read-out not given here; potency is read from the fitted curve at half-maximal effect; % is scaled to controls: 0 for no effect and ±100 for the full control effect; nearly all actives have a fitted effect of over 45% in size
CHX counter: counter-screen hit for Shiga toxin inhibitors, cycloheximide. cell reporter, cycloheximide protein synthesis inhibition counterscreen. max response, %. 300,000 compounds, 12% hits; in the data active = max response mostly above about 13%, no sharp cut-off; inactive = mostly below about 14%; also: read at 38.3 µM for the half of the compounds with a filed dose; 0% is about no effect
Sm TGR block: S. mansoni TGR enzyme inhibition. purified TGR, DTNB reduction, TNB absorbance 405 nm. Potency, µM (highest dose often 114 µM), for the others: top-dose activity change, negative = inhibition, actives largely listed as inhibitors. 360,000 compounds, 3% hits. AID 485364; active = well fitted inhibition curve with a large enough effect; inconclusive = small, poorly fitted or top-dose-only effect; inactive = no such curve, though single readings can be large or run the other way; also: potency is read from the fitted curve at half-maximal effect; % is scaled to controls: 0 for no effect and ±100 for the full control effect; nearly all actives have a fitted effect of over 60% in size
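TGR 20 nM + NADPH 100 uM (dispensed conc.), cpd preinc 15 min RT; start with NADPH (500 uM addition) then DTNB (15 mM addition). Kinetic TNB absorbance, 405 nm filter. Four-parameter Hill fit across titration.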
Shiga toxin inh: Shiga toxin inhibition; Vero cells, Shiga toxin protein synthesis inhibition reporter; AID 2315; inhibition, % at 38.7 µM; 290,000 compounds, 9.2% hits; in the data active = inhibition mostly above about 28%, no sharp cut-off; inactive = mostly below about 43%; also: 0% is about no effect
Numbers without * were called inactive; ? = inconclusive; . = no result given.

SMILES | FMDV inh | CHX counter | Sm TGR block | Shiga toxin inh
COc1ccc2c(CNCCc3ccc(SC)cc3)c(C(=O)O)n(Cc3ccc(F)cc3)c2c1 | -18.1% | . | 0.8% | .
CCc1nn(CC(=O)NCCc2ccc(OC)cc2OC)c(=O)c2cc3c(OC)cccc3n12 | 0.3% | . | -9.3% | .
Cc1cc(C)n2cc(CSc3ccc(Cl)cc3)nc2n1 | 0.0% | 27.0* | -5.8% | 49.3*
N#C/C(=C/c1ccc(Br)o1)C(N)=S | . | -2.6 | 3.55µM* | -6.3
CCOC(=O)c1c(C)oc2nc(C)nc(NCCCN3CCN(c4cccc(C)c4)C(C)C3)c12 (configuration not stated) | -23.8% | . | -5.8% | .
CC(C)CC(=O)Nc1nc2nc(-c3ccccc3)cc(=O)n2[nH]1 | -7.9% | . | 2.3% | .
O=C(COC(=O)Cn1cnc2ccccc21)Nc1ccc(Br)cc1 | -6.4% | . | . | .
N#Cc1nc(-c2cccs2)oc1NCc1ccccc1Cl | 0.0% | 18.1* | 71.8% | 86.3*
N#Cc1nc(-c2cccs2)oc1NCc1ccco1 | . | 18.4* | -11.9% | 27.6
C=CCSc1nc(O)c(C2OC(=O)c3c2ccc(OC)c3OC)c(=O)n1-c1ccccc1 (configuration not stated) | -4.6% | -2.1 | 3.98µM* | 12.2
c1ccc2c(c1)nnn1c3ccccc3nc21 | . | 34.4* | 5.7% | 79.7*
COc1ccc(N=Cc2ccc[nH]2)cc1 | 9.6% | 1.6 | -3.1% | -7.0
N#Cc1c(NCCCO)nc(-c2ccco2)c2c1CCCC2 | -22.7% | -4.5 | 6.31µM* | -7.1
COc1ccc(Cl)cc1NC(=O)c1noc2c1CCCC2 | -3.1% | 18.6* | 0.3% | 51.0*
CC(=O)c1sc(NC(=O)c2ccc(C)c(C)c2)nc1C | 54.3% | 47.0* | ? | 46.5*
O=c1c(-c2ccc(Cl)cc2)nc2cnc(N3CCNCC3)nc2n1CCc1ccccc1 | -12.5% | . | . | .
O=C(Nc1ccc2ccccc2n1)c1ccc(Cl)cc1 | -16.4% | 49.7* | -7.5% | 67.3*
CCc1ccc(-c2ccc(C(=O)O)c(C)n2)cc1 | 37.9% | 40.1* | 8.9% | 46.9*
CCCCOc1cccc(-c2nnc(N)s2)c1 | 34.0% | 24.9* | 8.8% | 17.2
COc1cc2cc(CNc3ccccc3)c(=O)n(CC(=O)Nc3cc(C)cc(C)c3)c2cc1OC | 31.1% | . | -27.5% | .
CCCC(=O)Nc1ccc(NC(=O)c2ccco2)cn1 | 51.0% | 18.1* | 0.7% | 27.5*
Cc1ccc(CCNC(=O)c2ccc(Cn3c(=O)c4cccn4c4cccnc43)cc2)cc1 | -3.8% | . | 0.8% | .
CC(=O)Nc1ccc(NC(=O)C2Cc3ccccc3N2C(=O)c2ccccc2)cc1 (configuration not stated) | -2.9% | . | 0.3% | .
Cc1ccsc1/C=C(/C#N)C(=O)NCc1ccccc1 | 36.9% | 12.4* | 0.8% | 26.8
COc1ccccc1-c1nc(S(=O)(=O)c2ccccc2)c(N2CCC(C)CC2)o1 | -2.4% | . | 1.8% | .
SMILES | FMDV inh | CHX counter | Sm TGR block | Shiga toxin inh
CCOC(=O)N1CCc2c(sc(NCc3cccc(F)c3)c2C(=O)Nc2ccc(OC)cc2OC)C1 | -9.0% | . | -15.4% | .
Cc1ccc(O)c(-c2n[nH]c3c2C(c2ccccc2F)N(Cc2ccco2)C3=O)c1 (configuration not stated) | ? | . | 2.7% | .
Cc1ccccc1CNC(=O)C(=O)Nc1nccs1 | -1.0% | -0.5 | 2.2% | 5.0
CCOC(=O)c1c(C)c(C(=O)NCCc2ccccc2)c(C)n1C | 41.2% | 40.3* | -22.6% | 104.0*
COc1ccc(N2C(=O)/C(=C/c3ccc(N(C)C)o3)C(=O)NC2=S)cc1 | -15.1% | -1.9 | ? | -7.2
COCCn1c(C)cc(C(=O)COC(=O)C23CC4CC(CC(O)(C4)C2)C3)c1C | -50.9% | 38.0* | -6.4% | 57.1*
CCCC(=O)OCCNc1cc(SCCC(=O)OC)c2nonc2c1[N+](=O)[O-] | -14.4% | 3.4 | 3.55µM* | 16.6
Cc1ccc(N2CN=c3s/c(=C\c4cccnc4)c(=O)n3C2)cc1 | 19.0% | 19.7* | 3.1% | 27.5
Oc1ccc(-c2csc(Nc3ncccn3)n2)c(O)c1 | 31.5% | 59.5* | -13.4% | 88.2*
CCOC(=O)CC(=O)CSc1nc2ccccc2c(=O)n1CCc1ccc(S(N)(=O)=O)cc1 | -21.3% | . | -3.0% | .
Cc1cc(C(=O)OCC(=O)Nc2ccccc2C#N)c(C)o1 | -3.8% | . | -11.3% | .
O=C(c1nn2c(C(F)(F)F)cc(-c3ccco3)nc2c1Br)N1CCCc2ccccc21 | 0.0% | 0.9 | 35.5µM* | -2.6
Cc1ccc2c(c1)N=C(c1ccc(F)cc1)CO2 | 29.9% | 40.8* | -12.7% | 111.0*
CCOc1ccccc1-n1nnnc1SCC(=O)NC(=O)Nc1ccc2c(c1)OCCO2 | -24.3% | 12.6* | -4.0% | 20.5
CCCNC(=O)C1CCC(Cn2c(=O)c3sccc3n(CC(=O)N(CC)CC)c2=O)CC1 (configuration not stated) | -9.7% | . | 1.0% | .
CCCN1CCN(C(=O)Nc2ccc(C(=O)OCC)cc2)CC1 | 18.0% | 12.4* | 0.3% | 29.5
CCN(CC)c1ccc(/C=N/NC(=O)c2ccc([N+](=O)[O-])cc2)cc1 | 9.5% | 11.6 | 2.7% | 4.5

Screening results from PubChem BioAssay.
